High-throughput results as filed in PubChem BioAssay.
RORgamma inh – qHTS for inhibitors of ROR gamma transcriptional activity. Nuclear receptor ROR-gamma (Mus musculus), P51450. 310,000 compounds, 5.4% hits. AID 2551, 2010. Drosophila S2 Gal4-RORgamma UAS-luciferase reporter, 20 h. Potency, µM (titrated, usually from 53.6 µM), inactives show at the highest dose activity change, negative = inhibition, usual class: inhibitors; further: potency means the concentration at half of the fitted maximal effect; nearly all actives have a fitted effect of over 60% in size
Target sequence (P51450 whole entry, looked up, the tested form may be a part): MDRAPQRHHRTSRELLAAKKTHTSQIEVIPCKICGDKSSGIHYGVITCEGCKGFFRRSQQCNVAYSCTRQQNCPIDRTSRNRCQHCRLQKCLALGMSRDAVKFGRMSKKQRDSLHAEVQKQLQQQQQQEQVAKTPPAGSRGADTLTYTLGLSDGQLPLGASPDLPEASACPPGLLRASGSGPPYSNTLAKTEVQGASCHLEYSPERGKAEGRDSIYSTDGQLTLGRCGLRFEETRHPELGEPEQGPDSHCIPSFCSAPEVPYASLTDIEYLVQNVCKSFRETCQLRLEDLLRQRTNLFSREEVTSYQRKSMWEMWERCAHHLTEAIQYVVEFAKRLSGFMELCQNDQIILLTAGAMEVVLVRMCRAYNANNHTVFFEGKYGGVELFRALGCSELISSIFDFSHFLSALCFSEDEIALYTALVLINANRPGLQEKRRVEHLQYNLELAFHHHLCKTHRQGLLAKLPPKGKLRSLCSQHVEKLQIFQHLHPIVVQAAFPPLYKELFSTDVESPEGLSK
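ROR gamma transcriptional activity was tracked as Gal4-UAS luciferase output in stably transfected Drosophila Schneider cells, with compound added 1 hr before 700 uM copper sulfate induction and a 20 hr ambient-temperature incubation.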
ELG1 repair inh – qHTS screen for small molecules that inhibit ELG1-dependent DNA repair in human embryonic kidney (HEK293T) cells expressing luciferase-tagged ELG1. HEK293T ELG1-luciferase reporter, luminescence, 16 h; DNA damage induced by 5-fluorouridine. Potency, µM (top dose mostly 46.1 µM), for inactives: top-dose activity change, negative = inhibition, most hits filed as inhibitors. 330,000 compounds, 2.3% hits; further: potency means the concentration at half of the fitted maximal effect; nearly all actives have a fitted effect of over 55% in size
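Cells (2,000 per well) received 5-fluorouridine plus test compound or DMSO and were incubated 16 hr at 37 °C, 5% CO2. Luciferase activity was read by luminescence 30 min after ONE-Glo addition; signal suppression marked inhibition of damage-induced ELG1 function.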
IL1B secr inh – qHTS for Inhibitors of Inflammasome Signaling: IL-1-beta AlphaLISA Primary Screen. THP-1 LPS/ATP IL-1B secretion, AlphaLISA, 16 h; active compounds read low. activity change, % at 57.5 µM. 360,000 compounds, 4.7% hits. AID 743279, 2014; in the data active means activity change below about -50%; inconclusive means mostly about -30% to -49%
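THP-1 cells pretreated 1 hr with compounds (up to 57.5 uM final), then stimulated with LPS (250 ng/mL final) plus ATP (1.25 mM final); secreted IL-1B measured by AlphaLISA after 16 hr, decreased signal indicating inhibition.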
VP16 counter – VP16 counterscreen qHTS for inhibitors of ROR gamma transcriptional activity. Potency, µM (titrated, usually from 53.6 µM), for the others: top-dose activity, negative = inhibition, hits mostly inhibitors. Drosophila S2 Gal4-VP16 UAS-luciferase, luminescence, 20 h. 310,000 compounds, 3.5% hits;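 further: Gal4-VP16 expression switched on by copper sulfate through the metallothionein promoter; potency means the concentration at half of the fitted maximal effect; nearly all actives have a fitted effect of over 50% in size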
TDP1 cell CPT – qHTS for Inhibitors of human tyrosyl-DNA phosphodiesterase 1 (TDP1): qHTS in cells in presence of CPT; chicken DT40 Tdp1-/-;hTDP1 cells + 20 nM CPT, ATP luminescence, 48 h; Potency, µM (doses to about 46.2 µM), for the others: at the top dose activity change, negative = growth inhibition, hits mostly inhibitors; 420,000 compounds, 12% hits; AID 686979, 2013; further: potency means the concentration at half of the fitted maximal effect; nearly all actives have a fitted effect of over 55% in size
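Chicken DT40 Tdp1-/- cells complemented with human TDP1, 400 cells/well, exposed to compounds plus 20 nM camptothecin for at least 48 h at 37 C; viability read as ATP content by CellTiter-Glo luminescence.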
DT40 TDP1 no CPT – qHTS for Inhibitors of human tyrosyl-DNA phosphodiesterase 1 (TDP1): qHTS in cells in absence of CPT. Potency, µM (highest dose often 46.2 µM), inactives show top-dose activity change, negative = growth inhibition, most hits filed as inhibitors. 420,000 compounds, 15% hits. AID 686978, 2013. DT40 Tdp1-/- hTDP1 cells, no CPT, ATP luminescence, 48 h; further: potency means the concentration at half of the fitted maximal effect; nearly all actives have a fitted effect of over 55% in size
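Cells were dispensed at 400 per well, compounds added by pin tool, plates incubated ≥48 hr at 37 °C, then CellTiter-Glo added for 30 min at room temperature before luminescence reading. Line: DT40 Tdp1-/- complemented with hTDP1; camptothecin omitted.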
Active calls of the source: *; ? = inconclusive; / = no result shown; ! = not active in a repeat; [ ] = remark or other dose. Only some compounds are listed: those with a hit (about 21% of all), similar ones and a draw of the others. Unless noted, the call rests on the fitted dose curve; in most records, active means well fitted curve in the direction sought with a large enough effect; inconclusive means small, poorly fitted or top-dose-only effect, or another doubt; inactive means no such curve, though single readings can be large; an effect the other way counts as inactive or inconclusive. On the % scale 0 is the no-effect control and ±100 the full control effect.

SMILES	RORgamma inh	ELG1 repair inh	IL1B secr inh	VP16 counter	TDP1 cell CPT	DT40 TDP1 no CPT
CNC(=O)c1c(NC(=O)c2cc(=O)c3ccccc3o2)sc2c1CCC2	/	/	/	/	1%	0%
COc1cc(NC(=O)c2cc(-c3ccc4c(c3)OCO4)on2)cc(OC)c1OC	-19%	-4%	20	-21%	?	?
CC1(Cc2ccccc2C#N)C(=O)Nc2cc(-c3ccccc3Cl)ccc21 (stereo not given)	/	/	-20	/	23µM*	?
N#CC1=C(N)Oc2ccc3ccccc3c2C1c1cccnc1 (stereo not given)	-19%	?	0	-10%	3.7µM*	5.2µM*
CCN(CC)S(=O)(=O)c1ccc(N2CCOCC2)c(NC(=O)c2ccc3ccccc3c2)c1	17%	15µM*	8	-7%	?	21µM*
COC(=O)c1ccc(C=O)cc1	-3%	/	/	-21%	/	/
O=C(Cn1ncc2c([nH]c3ccccc32)c1=O)Nc1ccc(CN2CCCCC2)cc1	0%	1%	101	-4%	?	18µM*
COC(=O)[C@@H](NC(=O)N1CCN(C(=O)C2COc3ccccc3O2)CC1)C(C)C (stereo not given in full)	-3%	7%	71	2%	-24%	3%
Cc1cccc(NC(=O)c2nc[nH]c2C(=O)N2CCN(c3ccccc3)CC2)c1	/	8%	-1	/	-7%	-14%
O=C(NNC(=S)Nc1ccccc1)c1ccc(O)cc1	?	?	-16	?	-14%	-1%
COc1ccc(NC(=O)CSCC(=O)Nc2cccc3ncccc23)cc1	/	?	17	/	-22%	-17%
CCCCOc1ccc(CSCCN)cc1Cl	1.3µM*	?	-83*	2µM*	18µM*	18µM*
CNC(CC(=O)c1ccc([N+](=O)[O-])cc1)C(Cl)(Cl)Cl (stereo not given)	?	2%	-67*	13µM*	2.3µM*	2.6µM*
Cc1cccc(C(=O)N2CCCCC2CCN2CCCCC2)c1 (stereo not given)	/	/	/	/	3%	2%
COc1ccc(O)c(C(=O)N2CCC3(CC2)c2ccccc2[C@@H](NC(=O)c2ccccn2)[C@@H]3OC)c1	/	/	/	/	2%[9.04 µM]	-27%
CCc1c(C)sc(NC(=O)c2cc3nc(-c4ccc(OC)cc4)cc(C(F)(F)F)n3n2)c1C(=O)OC	/	/	/	/	5%	-3%
COc1cc(NC(=O)c2ccc3c(c2)S(=O)(=O)N=C2CCCCCN23)cc(OC)c1	/	4%	-2	/	?	?
C[C@@H]1C=C(C(=O)NCc2nc3ccccc3[nH]2)O[C@H](OCCCCO)C1	/	/	56	/	2%	5%
Cc1cc(OCC(=O)N2CCC(C(=O)O)CC2)c2c(C)cc(=O)oc2c1	-10%	-5%	7	1%	7%	-7%
C[C@@]12CCC=C[C@H]1[C@H](c1ccc(F)c(/C=C/c3ccccc3)c1)N(Cc1ccccc1)C2=O	8%	-1%	7	-6%	?	16µM*
CCCCC1=CC2=C(c3ccco3)C(=O)C(C)(OC(=O)c3ccc(OC)cc3)C(=O)C2=CN1Cc1ccc2c(c1)OCO2 (stereo not given)	12%	0%	?	17%	9.2µM*	13µM*
O=C(O)CCn1c(CO)nc2ccccc21	9%	-10%	13	6%	?	-24%
CC(=O)C(=Cc1cccc(C#N)c1)C(=O)c1ccccc1	/	/	-118*	/	16µM*	16µM*
CN1C(=O)/C(=C\c2ccccc2)Sc2ccc(C(=O)N3CCN(c4ccccn4)CC3)cc21	35%	-23%	/	-7%	/	/
Cc1cccc(N=C2NC(=O)/C(=C/C=C/c3ccco3)S2)c1	?	-25%	-10	?	13µM*	23µM*
SMILES	RORgamma inh	ELG1 repair inh	IL1B secr inh	VP16 counter	TDP1 cell CPT	DT40 TDP1 no CPT
COc1ccccc1CNC(=O)Cn1ncc2c3ccccc3n(Cc3ccccc3C)c2c1=O	/	/	/	/	7.3µM*	16µM*
CC(C)Cc1ccc(S(=O)(=O)Nc2ccc3[nH]c(=O)[nH]c3c2)cc1	?	-10%	9	-17%	16µM*!	26µM*
CCn1ncc(/C=N\NC(=O)c2ccc3c(c2)c(C)c(C)n3Cc2ccccc2)c1C	?	?	-12	?	-29%	?
Cc1cccc(NC(=O)Cn2c(O)c(N=NC(=O)c3ccncc3)c3ccccc32)c1	-20%	-25%	41	0%	0%	-13%
O=C(CCl)Nc1ccccc1Sc1ccccc1	-58%	-12%	?	-8%	?	?
CC(N)c1csc(NC(=O)c2cc(C(C)(C)C)nn2Cc2ccccc2)n1 (stereo not given)	/	/	-55*	/	18µM*	21µM*
C=CCn1cnc2c(c1=O)c1nc3ccccc3nc1n2-c1ccccc1	-12%	-6%	/	-5%	/	/
O=C1C=C(c2ccccc2)CC(c2ccc(F)cc2)C1 (stereo not given)	/	/	-1	/	?	?
CCOc1ccccc1OCC(=O)Nc1cc(S(=O)(=O)N2CCCCC2)ccc1N1CCN(CC)CC1	/	?	-27	/	23µM*	16µM*
COc1ccccc1C/C(N)=N/OC(=O)COc1ccccc1C	?	/	6	-10%	-16%	-20%
O=C(COc1ccc(F)cc1)Nc1ccccc1C(=O)OCc1cc(=O)n2ccsc2n1	/	/	/	/	-4%	-16%
COCCSc1ccccc1C(=O)Nc1cc(C)ccn1	-11%	11%	10	-11%	?	23µM*
Nc1[nH]c(C(=O)c2ccccc2)c(-c2c(F)cccc2F)c1C(=O)c1ccc(Cl)c(Cl)c1	/	/	-18	/	?	?
C#CCn1cc2c(c1-c1ccccc1)c(=O)n(C)c(=O)n2C	/	/	17	/	16µM*	21µM*
CCOC(=O)N1CCC(=NNc2ncc(C(F)(F)F)cc2Cl)CC1	7.1µM*	-3%	-13	?	0%	-11%
COc1cc2c(cc1OC)CN(CC(=O)Nc1ccc3c(c1)OCO3)CC2	27%	?	-16	-1%	-19%	-28%
